Biological target: RSF1
Test: pooled miR-30 sensor sort-seq; sequence = guide strand
Conditions: shRNA

Sequence	sensor-assay potency score (higher = more potent)
TTGAGATCCATCACTGATCTTG	0.36
TTTGAGATTGTCATCAAACTGA	0.222
TTCTTTTCTTTCTTCATCCAAA	-0.992
TTCTTTTGGTACTTCTCCGTTG	-0.632
TTACCAAGGACCATGAACCTGG	0.217
TTACTTTAGAATTTGTATCTTT	0.216
TATTTCTTTACCACGTCGCAAA	-1.15
TTGATCTTCAGAAAAGTCTGGC	0.121
TTGATCATCTTGTTCTTCTATG	-0.223
TAGAATTTGTATCTTTCTCTGA	0.105
TGTTCTTCTATGTACATTCTGA	0.345
TAAGGCAACATCCAAATCCTGC	-1.12

Biological target: RSPH9
Test: as above
Conditions: shRNA

Sequence	sensor-assay potency score (higher = more potent)
TTTAGCTCAACAGGCTCCCTGA	-0.548
TTAACCAGCATAAGAGACGTGA	0.0215
TTATTCTTTAGCTCAACAGGCT	-0.377
TCAATGACAGACACCAAGCGGG	-0.168
TAGCTCAACAGGCTCCCTGAAA	-1.11

Reference: the OligoGym collection
